In PubChem BioAssay AID493191 (Broad Institute, 2011) one finds outcome data, which are given here for 120 compounds.

The campaign covered roughly 1,300 compounds. About 330 (25%) were called active. The rule behind the calls is not given here. These entries were drawn from the full list. Measured potencies and affinities stand elsewhere.

The nature of this assay: MALME3 melanoma cell viability loss, dose response, orthogonal assay for MITF inhibitor project, CellTiter-Glo, cherry-picked (AID 493191). To be noted: CellTiter-Glo luminescence, 24 h; series mostly up to 35 µM.
For `Cc1ccc(NC(=O)Cc2noc3ccccc23)cc1`, the compound was classed as inactive.
As to `Cc1cnc(NC(=O)c2nn(C)cc2[N+](=O)[O-])s1`, the compound was classed as inactive.
For the compound `COc1ccccc1C(=O)Nc1nc(-c2ccc(S(=O)(=O)N3CCOCC3)cc2)cs1`, the call was inactive.
With `O=C(O)c1cccc(N/N=C/c2cccs2)c1` the entry was “inactive”; with `Cc1cc(C(=O)Nc2ccc([N+](=O)[O-])cn2)cs1`, “inactive”; with `O=C(N/N=C/c1cc([N+](=O)[O-])ccc1N1CCNCC1)c1ccc([N+](=O)[O-])cc1`, “inactive”.
Turning to `O=C(O)c1cccc(N/N=C/c2ccc(OC(F)(F)F)cc2)c1`, the outcome was inactive.
In the case of `c1cnc(SCCOc2ccc3c(c2)CCC3)nc1` it was “inactive”; in that of `Cn1nnnc1Sc1ncnc2scc(-c3cccc(F)c3)c12`, “inactive”.
With `CC1CCCCC1NC(=O)/C(C#N)=C/c1ccccc1F` (stereo not given) the entry was “inactive”; with `COc1cccc(NC(=O)c2cnn(-c3ccccc3)c2C)c1`, “inactive”.
As to `CCOc1ccc(NC(=O)c2ccc3snnc3c2)cc1`, the call was inactive.
In the case of `CCOc1ccc(-c2noc(CCC(=O)O)n2)cc1` it was “inactive”; in that of `Cc1nc(NC(=O)/C=C/c2ccccc2)n[nH]1`, “inactive”; in that of `O=C(Nc1ccc(Cl)cc1)OCc1ccccn1`, “inactive”.
With `COc1ccc(C(=O)Nc2ccc3ccccc3c2)cc1OC` the entry was “inactive”; with `O=C(Nc1ccc2ncccc2c1)c1ccccc1Br`, “inactive”.
With `O=C(Nc1ccc(N2CCOCC2)cc1)c1cnsn1` the entry was “inactive”; with `O=C(CCCCl)NC(=S)Nc1ccc(N2CCOCC2)cc1`, “inactive”; with `O=C(Nc1ccc2c(c1)OCCO2)c1coc2ccccc2c1=O`, “inactive”.
On to `Brc1cccc(/C=N/Nc2nn[nH]n2)c1`, for which the compound was classed as inactive.
With `CCN(CC)CC(=O)Nc1scc2c1c(=O)oc1ccccc12` the entry was “inactive”; with `Cc1ccc(Nc2nnc(-c3ccccc3N)o2)cc1C`, “inactive”; with `C=CCOc1ccc(/C=C/C(C)=N\O)cc1`, “inactive”.
As for `O=C(c1cc2ccccc2oc1=O)N(Cc1ccccc1)C1CCS(=O)(=O)C1` (stereo not given), the outcome was inactive.
In the case of `COc1ccc(C(=O)NCC(=O)c2ccccc2)cc1` it was “inactive”; in that of `NCCN1C(=O)S/C(=C\c2ccc3c(c2)OCO3)C1=O`, “inactive”.
In the case of `CC(C)S(=O)(=O)c1csc(C(=O)Nc2ccc(F)cc2)c1N` it was “inactive”.
In the case of `O=C(NCc1ccc2c(c1)OCO2)c1cc(=O)[nH]c2ccccc12` it was “inactive”; in that of `CN(C)c1ccc(NC(=S)c2ccccn2)cc1`, “inactive”; in that of `N/C(=N\OC(=O)c1ccc(Cl)cc1Cl)c1ccncc1`, “inactive”.
On to `Cc1ccc(-n2nnnc2Sc2nc([N+](=O)[O-])nn2C)c(C)c1`, for which the outcome was inactive.
`Cc1ccc(-n2cc(CNCCCn3cccn3)c(-c3cccc(C)c3)n2)cc1`: the result was inactive.
In the case of `C=C1C(=O)O[C@@]23[C@H]1CC[C@@H](C)[C@@H]2CC[C@@]1(C)O[C@@H]31` it was “inactive”.
Turning to `Cc1ccc(C2CC(C(F)(F)F)n3nc(C(=O)NCc4c(C)nn(C)c4C)c(Cl)c3N2)cc1` (stereo not given), the outcome was inactive.
For the compound `Cn1c(/C=C/c2ccc(Cl)cc2)nc2ccccc2c1=O`, the compound was classed as inactive.
In the case of `COc1cccc(-c2csc3ncnc(Sc4nnnn4C)c23)c1` it was “inactive”; in that of `Cc1ccc(-c2noc(CN3CCCCC3)n2)cc1`, “inactive”.
Regarding `O=C(Nc1ccc(N2CCOCC2)c(Cl)c1)c1cccc(F)c1`, the result was inactive.
With `C=CCn1cccc(C(=O)Nc2ccc(C)c(Cl)c2)c1=O` the entry was “inactive”; with `Cc1ccc2nc(NC(=O)CSCC(=O)OCC(=O)c3ccccc3)sc2c1`, “inactive”; with `O=C(O)c1ccc(N/N=C/c2ccc3nccnc3c2)cc1`, “inactive”.
With `Clc1nccnc1N/N=C/c1ccc(Br)cc1` the entry was “inactive”; with `CCSC1(SCC)N=C(N)C2(C#N)C(c3ccc(F)cc3)C12C#N` (stereo not given), “inactive”.
In the case of `O=C(COC(=O)c1ccc[nH]c1=O)Nc1ccc(N2CCCCC2)cc1`, the compound was called inactive.
In the case of `CCOc1ccc(-c2nnc(-c3cccs3)o2)cc1OCC` it was “inactive”.
With `CCOC(=O)C1(Cc2cccc(OC)c2)CCCN(C(=O)CSC)C1` (stereo not given) the entry was “inactive”; with `CCOc1ccc(NC(=O)CCC(=O)N/N=C/c2ccc([N+](=O)[O-])s2)cc1`, “inactive”.
`Cc1onc(-c2ccccc2)c1C(=O)N/N=C/c1ccc([N+](=O)[O-])s1`: the call was inactive.
For `COc1ccc(NC(C)C(=O)N/N=C/c2ccc([N+](=O)[O-])s2)cc1` (stereo not given), the call was inactive.
With `O=C(/C=C\c1ccccc1)NCC(=O)N/N=C/c1ccc(O)cc1O` the entry was “inactive”.
As for `O=C(Cc1ccccc1)NCC(=O)N/N=C/c1ccc([N+](=O)[O-])s1`, the compound was called inactive.
In the case of `N/C(=N\OC(=O)c1cccc(F)c1)c1cccc([N+](=O)[O-])c1` it was “inactive”.
In the case of `COc1ccc(-c2csc(N(C)C(=O)c3ccco3)n2)cc1`, the compound was called inactive.
With `COCCn1c(C)cc(C(=O)COC(=O)c2ccccc2Br)c1C` the entry was “inactive”; with `CC(/C=C1\SC(=O)N(CCCC(=O)O)C1=O)=C\c1ccccc1`, “inactive”.
Turning to `CCN(Cc1ccc(OC)c(F)c1)C(=O)CCl`, the result was inactive.
For the compound `c1ccc(OCc2nc3ccccc3[nH]2)cc1`, the compound was classed as inactive.
As to `COc1cccc2c1C(=O)C=C(C)C2=O`, the call was inactive.
For the compound `Cc1cc(C=C2C(=O)c3ccccc3C2=O)c(C)n1-c1ccccc1`, the compound was called inactive.
In the case of `N#CC1=C(c2ccccc2)/C(=C/c2ccccc2)OC1=O` it was “inactive”; in that of `O=C(O)c1ccccc1C(=O)Nc1ccc(Oc2cccc3ccccc23)cc1`, “inactive”; in that of `Cc1ccc(N2C(=O)c3ccc(N)cc3C2=O)cc1C`, “inactive”.
Turning to `COc1ccc(/C=N/Nc2cc(C)nc(-n3nc(C)cc3C)n2)c(OC)c1`, the compound was called inactive.
As to `O=C1CCC2S/C(=C/Nc3ccc(C(F)(F)F)cc3)C(=O)N12` (stereo not given), the compound was classed as inactive.
With `Cc1nc(C)c(C(=O)N/N=C/c2cc(Br)ccc2O)s1` the entry was “inactive”; with `CC(C)C(=O)NC(c1ccco1)c1ccc2cccnc2c1O` (stereo not given), “inactive”.
With `C=CCN=C1NN=C(c2ccc3c(c2)OCCO3)CS1` the entry was “inactive”; with `C=CCn1c(C)cc(C2=NNC(=NC(C)(C)C)SC2)c1C`, “inactive”; with `COc1ccccc1NC(=O)c1cnc(SCC(=O)NCC2CCCO2)n(C)c1=O` (stereo not given), “inactive”.
With `Cc1nc(Sc2nnnn2C)c2c3c(sc2n1)CCC3` the entry was “inactive”; with `COCCNC(=O)/C(C#N)=C/c1cccc(/C=C(\C#N)C(=O)NCCOC)c1`, “inactive”.
Consider `CCOCCCNC(=O)/C(C#N)=C/c1ccc(Cl)c([N+](=O)[O-])c1`, for which the compound was classed as inactive.
In the case of `CCCOc1ccc(C(=O)Nc2ccc3c(c2)OCCO3)cc1` it was “inactive”; in that of `CC1CCCC(NC(=O)NC(=O)CCl)C1C` (stereo not given), “inactive”.
With `CCCc1ccc(-c2ccc(/C=C/C(=O)O)cc2)nc1` the entry was “inactive”; with `COc1cc(OC)cc(C(=O)N[C@H](C(=O)Nc2nc3ccccc3[nH]2)C(C)C)c1`, “inactive”.
Consider `CCCCNc1nc(=S)n(-c2ccccc2)c(C)c1C(C)=O`, for which the compound was classed as inactive.
As for `Cc1cc(Br)ccc1OCc1nc(-c2cccnc2)no1`, the result was inactive.
`CC(=O)COc1ccc2cc(-c3ccccc3)c(=O)oc2c1`: the compound was classed as inactive.
For `CCOC(=O)c1cc(-c2ccc(OC)cc2)n[nH]1`, the outcome was inactive.
With `COc1ccc(Cn2c(-c3ccc(C)cc3)c[n+]3ccccc23)cc1` the entry was “inactive”; with `CC(=O)N(c1nnc(-c2cccc(C)c2)s1)C1CCCC1`, “inactive”; with `O=C(Nc1ccc2nc(-c3ccccc3)[nH]c2c1)c1ccco1`, “inactive”.
Regarding `Cc1cccc(NC(=O)Cc2ccc(Br)cc2)n1`, the outcome was inactive.
On to `C/C(=N\NC(=O)Cc1ccc(Cl)cc1)c1ccccn1`, for which the call was inactive.
On to `CC(=NNc1nc2ccccc2o1)c1cc2ccccc2cn1`, for which the result was inactive.
With `NCCCNc1nc(N)c([N+](=O)[O-])c(NC2CCCCC2)n1` the entry was “inactive”; with `CC(=O)c1ccc(N/C=C/C(=O)c2ccc(Br)cc2)cc1`, “inactive”.
As for `COc1ccc(NC(=O)c2scc(S(=O)(=O)C(C)C)c2N)cc1`, the compound was called inactive.
`C/C(=N\NC(=O)C(c1ccccc1)c1ccccc1)c1ccccn1`: the compound was classed as inactive.
With `CCOC(=O)C1(Cc2ccccc2)CCCN(CCCn2cccn2)C1` (stereo not given), the compound was called inactive.
For the compound `CN(C)S(=O)(=O)c1ccc(-c2csc(N/N=C/c3ccco3)n2)cc1`, the outcome was inactive.
In the case of `Cc1csc(N/N=C/c2ccc([N+](=O)[O-])cc2)n1` it was “inactive”.
Take `COC(=O)c1ccc(/C=C(\C#N)C(=O)NC(C)c2ccccc2)cc1` (stereo not given): the compound was classed as inactive.
In the case of `COc1ccc(/C=C2\SC(=O)N(CCCC(=O)Nc3cc(Cl)ccc3C(=O)O)C2=O)cc1` it was “inactive”; in that of `c1cc(CSc2nnc(-c3ccc4c(c3)OCO4)o2)ccn1`, “inactive”; in that of `COc1ccc2c(C)nc(Nc3nc(-c4ccccc4)cc(=O)[nH]3)nc2c1`, “inactive”.
With `O=C(Nc1cc2c(cc1Cl)OCCO2)c1ccco1`, the result was inactive.
In the case of `Nc1nnnn1/N=C/C(Br)=C/c1ccccc1` it was “inactive”.
With `Cc1cc(C)nc(S/C=C/C(=O)c2ccccc2F)n1`, the result was inactive.
Take `Cn1nc([N+](=O)[O-])nc1S(C)(=O)=O`: the compound was classed as inactive.
With `CN(C)c1ccc(CNc2ccccn2)cc1` the entry was “inactive”; with `COC(=O)c1ccc(/C=N/Nc2nc(C)c(C)s2)cc1`, “inactive”.
With `O=C(CCNc1ccccc1)c1ccc2c(c1)OCO2` the entry was “inactive”; with `CC1=NOC(=O)/C1=C\c1ccc(-c2cccc(Cl)c2)o1`, “inactive”.
In the case of `COc1cc2ccccc2cc1C(=O)Nc1ccc(N2CCN(C)CC2)cc1`, the compound was classed as inactive.
In the case of `COc1ccc(NC(=O)C2COc3ccccc3O2)cc1` (stereo not given) it was “inactive”; in that of `CCC1CCCCN1CCCNC(=O)c1cn(CC)c2ccc(S(=O)(=O)N(C)C3CCCCC3)cc2c1=O` (stereo not given), “inactive”; in that of `Cc1c(C(=O)N(CCO)Cc2ccccc2)oc2c(F)cccc12`, “inactive”.
In the case of `O=C(O)CSCC(=O)Nc1ccc(C2CCCCC2)cc1` it was “inactive”; in that of `CC(C)OC(=O)CSc1nc2cc3c(cc2cc1C#N)OCO3`, “inactive”.
In the case of `Cc1nn(-c2ccccc2Cl)c(Cl)c1/C=N/Nc1cccc(C(=O)O)c1` it was “inactive”.
Take `N#Cc1cc2c(nc1SC1CC(=O)N(c3ccccc3)C1=O)CCC2` (stereo not given): the compound was called inactive.
On to `CCSc1ccccc1C(=O)n1nnc2ccccc21`, for which the result was inactive.
In the case of `COc1ccc(/C=C/c2cc(C(F)(F)F)on2)cc1` it was “inactive”.
In the case of `Cc1[nH]nc(Nc2ccc(Br)cc2)c1[N+](=O)[O-]` it was “inactive”; in that of `CCCCNC(=O)Nc1ccc(C2SCCS2)cc1`, “inactive”.
In the case of `COc1ccc(COC(=O)c2cc([N+](=O)[O-])ccc2N2CCOCC2)cc1F`, the compound was called inactive.
With `Cc1ccccc1-n1ncc2c([N+](=O)[O-])cc([N+](=O)[O-])cc21` the entry was “inactive”.
